In PubChem BioAssay (NCI) one finds growth data, which are given here for twelve compounds.

The panel holds about 83,000 compounds, 20% with a hit somewhere; the sample as a whole holds those more often.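 Results are percent growth after 48 hours of single-concentration exposure. 100 means growth as in untreated cells, lower positive values show inhibition; negative values down to -100 show cell death.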 Unmarked numbers belong to inactive results. Activity calls are given as the source filed them. The calls were made as follows: active = growth percent below 10; inactive = the rest.

Common to all, as to experiment: NCI-60 one-dose screen, 48 h (100 = growth as untreated, 0 = no growth, -100 = all killed)
One experiment concerns NCI-H23 lung. The note with it: 10 µM unless noted.
For the next experiment, the system named is HOP-62 NSCLC. The note with it: 10 µM unless noted.
In the next experiment the test system is NCI-H522 lung. The note with it: 10 µM unless noted.
In another experiment the test system is COLO 205 colon. The note with it: 10 µM.
Another experiment relates to K-562 leukemia. The note with it: 10 µM unless noted.
A further experiment concerns SF-295 CNS. The note with it: 10 µM unless noted.
The test system of a further experiment is M14 melanoma. The note with it: 10 µM unless noted.
The subject of a further experiment is U251 CNS. The note with it: 10 µM unless noted.
Another experiment relates to LOX IMVI melanoma. The following applies: 10 µM unless noted.
A further experiment relates to SK-MEL-2 melanoma. The note with it: 10 µM unless noted.
Another experiment relates to EKVX NSCLC. The following applies: 10 µM unless noted.
The subject of a further experiment is CAKI-1 renal. The note with it: 10 µM unless noted.
For the next experiment, the system named is A498 renal. The note with it: 10 µM unless noted.
For a further experiment, the system named is RPMI-8226 leukemia. The note with it: 10 µM unless noted.
For the next experiment, the system named is SK-OV-3 ovarian. The note with it: 10 µM unless noted.
Another experiment has as its system HCT-116 colon. The note with it: 10 µM unless noted.
The test system of a further experiment is NCI-H322M lung. The following applies: 10 µM unless noted.
The test system of a further experiment is MOLT-4 leukemia. The note with it: 10 µM.
Another experiment relates to NCI-H226 lung. The following applies: 10 µM unless noted.

Regarding `n1nc(-c2nonc2-c2nn[nH]n2)n[nH]1`, the growth in the experiment on NCI-H23 lung was 102%; with HOP-62 NSCLC, 112%; in the experiment on NCI-H522 lung, 101%; in the experiment on COLO 205 colon, 117%; with K-562 leukemia, 106%; with SF-295 CNS, 94.5%. In addition, the growth is 115% in the experiment on M14 melanoma; 101% in the experiment on U251 CNS; 103% in the experiment with LOX IMVI melanoma; 115% in the experiment on SK-MEL-2 melanoma; 96.3% in the experiment with EKVX NSCLC; 98.8% with CAKI-1 renal. For the same compound, the growth in the experiment on A498 renal was 81.9%; with RPMI-8226 leukemia, 96.5%; in the experiment on SK-OV-3 ovarian, 115%; with HCT-116 colon, 106%.

As for `CCN1CC2(CN(CC)C1=S)C(=O)NC(=O)NC2=O`, the growth in the experiment on NCI-H23 lung is 98.9%; in the experiment on NCI-H322M lung, 107%; with HOP-62 NSCLC, 90.1%; in the experiment with NCI-H522 lung, 84.7%; with K-562 leukemia, 87.5%; with SF-295 CNS, 95.1%. Further, the growth in the experiment with U251 CNS was 97.7%; in the experiment on LOX IMVI melanoma it was 103%; in the experiment with SK-MEL-2 melanoma, 99%; with A498 renal, 112%; in the experiment with MOLT-4 leukemia, 107%; with RPMI-8226 leukemia, 100%. Further, the growth in the experiment on HCT-116 colon was 97.3%.

As for `CC12CC[C@H](O)C=C1/C(=N/O)CC1C2CCC2(C)C1CC[C@@H]2O` (stereo not given in full), the growth in the experiment on NCI-H23 lung is 103%; in the experiment on NCI-H226 lung, 97.1%; in the experiment with HOP-62 NSCLC, 96.4%; with NCI-H522 lung it was 90.1%; with COLO 205 colon, 115%; in the experiment with M14 melanoma, 95.7%. In addition, the growth in the experiment with U251 CNS was 105%; in the experiment with LOX IMVI melanoma it was 94.3%; in the experiment with SK-MEL-2 melanoma, 99.2%; in the experiment on CAKI-1 renal, 84%; in the experiment with SK-OV-3 ovarian, 95%.

For `O=C(O)C1(Br)CC12c1ccccc1-c1ccccc12` (stereo not given), the growth is 97.1% in the experiment with NCI-H23 lung; 98.9% with NCI-H226 lung; 95.9% in the experiment with NCI-H522 lung; 115% in the experiment with COLO 205 colon; 86.6% in the experiment with K-562 leukemia; 102% in the experiment on M14 melanoma. For the same compound, the growth with LOX IMVI melanoma was 96.1%; with SK-MEL-2 melanoma, 110%; with EKVX NSCLC, 116%; in the experiment with MOLT-4 leukemia it was 86%; in the experiment with SK-OV-3 ovarian, 101%; with HCT-116 colon it was 100%.

With `OC1CCCCC1N1CCC(c2ccccc2)CC1` (stereo not given), the growth in the experiment on NCI-H23 lung is 100%; with NCI-H226 lung, 114%; in the experiment with COLO 205 colon, 107%; with SF-295 CNS, 98.5%; with M14 melanoma, 106%; in the experiment with U251 CNS, 105%. The growth was 99.4% in the experiment with LOX IMVI melanoma; 96.5% with CAKI-1 renal; 89.4% in the experiment with A498 renal; 79.9% in the experiment on MOLT-4 leukemia; 107% in the experiment on RPMI-8226 leukemia; 94.5% in the experiment with HCT-116 colon.

As to `CCOc1c(Cl)cc(CNC(C)C(O)c2ccccc2)cc1OC` (stereo not given), the growth in the experiment with NCI-H23 lung is 80.4%; in the experiment on NCI-H322M lung, 92%; in the experiment on HOP-62 NSCLC it was 73.3%; in the experiment with NCI-H522 lung it was 69.1%; with COLO 205 colon, 95%; in the experiment on K-562 leukemia it was 13.9%. The growth with SF-295 CNS is 48.4%; with M14 melanoma, 57.4%; with LOX IMVI melanoma it was 57.1%; in the experiment on SK-MEL-2 melanoma, 72.7%; in the experiment with CAKI-1 renal, 87.9%; in the experiment on A498 renal, 32.9%. Also, the growth in the experiment with RPMI-8226 leukemia is 71.7%; in the experiment with SK-OV-3 ovarian it was 86.3%; in the experiment on HCT-116 colon, 59.2%.

With `Clc1ccc(SSC(Cl)(Cl)Cl)cc1`, the growth is 110% with NCI-H226 lung; 112% in the experiment with NCI-H322M lung; 106% with HOP-62 NSCLC; 107% with NCI-H522 lung; 114% in the experiment on COLO 205 colon; 112% with K-562 leukemia. The growth was 103% in the experiment with SF-295 CNS; 107% in the experiment on M14 melanoma; 98.6% in the experiment with U251 CNS; 103% in the experiment on LOX IMVI melanoma; 123% in the experiment on SK-MEL-2 melanoma; 108% in the experiment with EKVX NSCLC. Also, the growth is 119% with CAKI-1 renal; 111% in the experiment with A498 renal; 99.7% with MOLT-4 leukemia; 119% in the experiment with RPMI-8226 leukemia; 115% in the experiment on SK-OV-3 ovarian.

Regarding `Oc1ccccc1OB(Oc1ccccc1O)N(CCCl)CCCl`, the growth in the experiment with NCI-H226 lung is 101%; in the experiment on HOP-62 NSCLC, 104%; with NCI-H522 lung it was -6.22% (active); in the experiment on COLO 205 colon, 98.4%; with K-562 leukemia it was 96.2%; in the experiment with SF-295 CNS, 102%. Moreover, the growth was 85.2% with M14 melanoma; 104% in the experiment with SK-MEL-2 melanoma; 80.4% in the experiment with CAKI-1 renal; 88.6% in the experiment on A498 renal; 39.2% in the experiment with RPMI-8226 leukemia; 112% in the experiment on SK-OV-3 ovarian. The growth in the experiment with HCT-116 colon was 86.8%.

Consider `COC[CH2][Hg][C]#[C][Hg][CH2]COC`, for which the growth is 71% with NCI-H23 lung; 116% in the experiment on NCI-H322M lung; 98.5% in the experiment with HOP-62 NSCLC; 96.9% with NCI-H522 lung; 96.7% in the experiment on K-562 leukemia; 73.2% in the experiment on M14 melanoma. Besides, the growth in the experiment on LOX IMVI melanoma is 17.5%; in the experiment with SK-MEL-2 melanoma, 41.9%; in the experiment with CAKI-1 renal, 94.8%; with A498 renal, 103%; with MOLT-4 leukemia it was 79.8%; in the experiment on SK-OV-3 ovarian, 96.5%. In the experiment on HCT-116 colon, the growth was 99.2%.

Regarding `CC(=O)O[C@@H]1C2=C(C)C3(CC3)[C@@](C)(O)C(=O)C2=C[C@@]1(C)CO`, the growth in the experiment with NCI-H23 lung is -33.2% (active); with NCI-H322M lung it was -5.44% (active); with HOP-62 NSCLC, -10.1% (active); in the experiment on NCI-H522 lung it was -36.6% (active); in the experiment with K-562 leukemia it was 1.92% (active); with SF-295 CNS, -3.92% (active). Further, the growth with M14 melanoma was -48.6% (active); with U251 CNS, -2.05% (active); in the experiment on LOX IMVI melanoma, -25.2% (active); in the experiment with SK-MEL-2 melanoma, -42.2% (active); with EKVX NSCLC, 13.6%; with CAKI-1 renal it was 3.26% (active). Moreover, the growth in the experiment on RPMI-8226 leukemia was -18.8% (active); with HCT-116 colon, 6.86% (active).

Take `CCC[CH2][Sn]1([CH2]CCC)[O]C(=O)c2cccc([N+](=O)[O-])c2C(=O)[O]1`: the growth in the experiment with NCI-H226 lung is -83.1% (active); with HOP-62 NSCLC, -90.7% (active); in the experiment with NCI-H522 lung, -94.8% (active); with COLO 205 colon, -97.1% (active); in the experiment with K-562 leukemia, -12.3% (active); in the experiment on SF-295 CNS, -36.9% (active). The growth with M14 melanoma was -89.2% (active); in the experiment with LOX IMVI melanoma it was -72% (active); with SK-MEL-2 melanoma, -92% (active); in the experiment with CAKI-1 renal it was -93.4% (active); in the experiment on A498 renal, -94.5% (active); with MOLT-4 leukemia, -24.4% (active). The growth is -40.5% (active) with RPMI-8226 leukemia and -100% (active) in the experiment with HCT-116 colon.

In the case of `Oc1ccc(Br)cc1CN1CCN(Cc2ccc(Cl)cc2)CC1`, the growth in the experiment on NCI-H23 lung was 91.1%; with NCI-H322M lung, 103%; with HOP-62 NSCLC it was 57.6%; in the experiment on NCI-H522 lung it was -84.4% (active); in the experiment on COLO 205 colon, 71.1%; in the experiment with K-562 leukemia, -34.3% (active). Moreover, the growth in the experiment with M14 melanoma was 85.9%; in the experiment on LOX IMVI melanoma, 19.7%; in the experiment with SK-MEL-2 melanoma, 88.2%; with CAKI-1 renal, 59.5%; in the experiment with A498 renal, 105%; with MOLT-4 leukemia it was 56.1%. The results for the growth in the experiment with RPMI-8226 leukemia, in the experiment with SK-OV-3 ovarian and with HCT-116 colon were 16.7%, 101% and 22.2%, respectively.
